Source: the supplement of paper PMC3334620
Whole data set: some 33,000 sequences, median “E-score (-0.5 to 0.5)” near -0.053, cut for the highest 2% near 0.37. The sample holds the highest values, similar sequences and a random draw of the others, so the mix is not that of the screen.

Molecular target: Hap1 (UniProt P0CE41)
Assay: PBM E-score (8-mer binding enrichment) (E-score (-0.5 to 0.5)); higher = stronger / more preferred TF binding
Conditions: protein concentration: 200 nM; construct: GST-DNA-binding domain
Experimental: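 Universal 'all 10-mer' protein binding microarrays (Agilent AMADID 015681) probed with GST-tagged S. cerevisiae TFs (full-length or DBD) made by in vitro transcription/translation (PURExpress), about 100-200 nM. Bound TF was detected with fluorescent anti-GST. Each ungapped 8-mer (which stands for itself and its reverse complement) is scored by the PBM enrichment score (E-score), a modified Wilcoxon-Mann-Whitney statistic from -0.5 to +0.5, computed with the Universal PBM Analysis Suite. Scale: above 0.35 generally sequence-specific binding.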

Sequence of UniProt P0CE41 (P0CE41 whole entry): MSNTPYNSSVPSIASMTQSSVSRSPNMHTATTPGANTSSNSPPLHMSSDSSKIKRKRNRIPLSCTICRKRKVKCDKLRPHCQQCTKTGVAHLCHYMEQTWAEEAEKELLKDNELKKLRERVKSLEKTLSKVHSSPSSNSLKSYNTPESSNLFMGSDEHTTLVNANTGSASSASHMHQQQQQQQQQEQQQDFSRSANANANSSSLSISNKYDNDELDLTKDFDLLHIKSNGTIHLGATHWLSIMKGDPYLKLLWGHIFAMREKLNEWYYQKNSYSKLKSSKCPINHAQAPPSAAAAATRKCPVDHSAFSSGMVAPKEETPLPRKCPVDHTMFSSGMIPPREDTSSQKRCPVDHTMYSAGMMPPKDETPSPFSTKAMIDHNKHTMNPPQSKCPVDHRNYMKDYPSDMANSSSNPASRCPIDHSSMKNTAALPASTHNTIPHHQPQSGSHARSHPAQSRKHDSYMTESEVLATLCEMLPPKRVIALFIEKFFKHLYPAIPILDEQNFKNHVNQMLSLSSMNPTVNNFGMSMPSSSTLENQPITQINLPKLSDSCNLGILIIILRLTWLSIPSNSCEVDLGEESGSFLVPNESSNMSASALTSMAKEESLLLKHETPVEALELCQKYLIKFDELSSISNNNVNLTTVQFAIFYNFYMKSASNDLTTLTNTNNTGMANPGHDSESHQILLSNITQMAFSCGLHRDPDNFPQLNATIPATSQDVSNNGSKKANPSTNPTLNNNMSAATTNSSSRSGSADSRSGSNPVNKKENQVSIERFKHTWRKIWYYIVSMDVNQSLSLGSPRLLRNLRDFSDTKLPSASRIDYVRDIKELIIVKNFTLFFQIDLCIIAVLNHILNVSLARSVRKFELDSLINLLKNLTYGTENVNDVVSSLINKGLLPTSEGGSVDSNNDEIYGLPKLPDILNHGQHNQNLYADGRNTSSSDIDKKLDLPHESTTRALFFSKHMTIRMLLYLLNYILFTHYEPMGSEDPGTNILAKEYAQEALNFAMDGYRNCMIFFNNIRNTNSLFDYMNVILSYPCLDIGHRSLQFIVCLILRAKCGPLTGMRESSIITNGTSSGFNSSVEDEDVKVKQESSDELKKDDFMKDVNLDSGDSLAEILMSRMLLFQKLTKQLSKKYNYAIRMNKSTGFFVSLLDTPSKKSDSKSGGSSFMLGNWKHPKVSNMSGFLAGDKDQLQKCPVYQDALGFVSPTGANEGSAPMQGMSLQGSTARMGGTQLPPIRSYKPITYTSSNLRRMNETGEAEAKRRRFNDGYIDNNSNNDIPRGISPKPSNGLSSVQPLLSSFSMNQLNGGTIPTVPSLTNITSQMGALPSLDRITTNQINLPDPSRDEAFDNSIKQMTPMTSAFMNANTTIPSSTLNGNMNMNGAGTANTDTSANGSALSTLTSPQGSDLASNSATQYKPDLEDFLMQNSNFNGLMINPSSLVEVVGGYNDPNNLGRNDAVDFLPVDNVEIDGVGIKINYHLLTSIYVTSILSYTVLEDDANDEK

Sequence	PBM E-score
TACTTAGA	-0.362
CTTCTGAC	-0.224
AAAACCGC	0.109
GTACGGTA	0.0448
CCGGCGGC	0.364
GGGGCGCA	-0.255
ATTCCGTG	0.294
AGCCGGGA	0.231
ACGCAGAA	-0.0372
CGAGTTAC	-0.0647
CGAGATGC	-0.0846
CGCTCGGA	0.404
GGCCTCTA	-0.34
CCGATCGG	0.402
GCCTCGGA	0.331
AGCCGGCA	0.334
AGGTTCAA	-0.0501
ATCCGGCA	0.329
ATATCGGC	0.455
CGTCCGCA	0.228
AACCCCGA	0.456
GCCATACC	0.0518
ATCTGCAA	-0.287
CCGATACC	0.377
CTCGGGTA	0.264

Sequence	PBM E-score
ACAGCGCT	-0.0282
CCGCCGGC	0.373
TCCGGCGA	0.362
CCCAGCCC	-0.174
ATCCGGGC	0.364
AGCGGCAA	0.0491
CGGCCAAG	0.195
AACTGCCA	-0.186
CTCCTATA	-0.327
AGTCCCGG	0.322
CTCCAGAG	-0.0749
AATCCGCT	0.243
TACCATGA	-0.347
AAGCTGCC	0.0235
CGTCGGAC	0.338
AGTCCGTG	0.299
CCGGCGGA	0.421
TAGCCGGA	0.407
CACAATGC	-0.0342
GGTCCCCA	0.0281
GCTCGGAC	0.403
AAACCCGC	0.335
AACAGGCT	-0.152
AAGCCGAT	0.399
CCCGGGAG	0.299

Sequence	PBM E-score
TACCTCCA	-0.176
CATAAGAC	0.0262
GGCCCGCA	0.157
GGCTCCGA	0.221
TCGTAAAA	0.0494
AGATGGCT	-0.0974
CGCCCGGC	0.335
CGTACCTC	-0.0658
ACTAGGCG	-0.0773
GAGCCGCA	-0.0121
AGCCGGCG	0.352
ATCCTCGA	-0.107
ACAAGAGC	-0.109
ATCGGAAA	0.426
AATCCGGG	0.409
ACCGAGAA	0.271
GCCGAAAA	0.345
AGGAAACA	-0.0825
GGTCCCGA	0.231
CCGATCCA	0.269
AGTCCGAC	0.36
AGGACAAA	-0.016
CCCCCCGA	0.253
CAGGAAGC	-0.0892
ACGGGGAG	-0.0069

Sequence	PBM E-score
ATACCGTA	0.092
AAATCGGA	0.344
GTCGCGTA	-0.051
ACCTCGCT	0.0563
GGCCGGAC	0.398
CCCCTGTA	-0.154
AACCGGAC	0.369
AGGTCCTG	-0.0186
ATAGCCGC	0.232
CTCGCAAC	-0.237
GTGCCGGA	0.406
GGAACACA	-0.109
AGACCGGC	0.235
GCATATCA	0.0762
CAACCGGA	0.316
AACTCGGC	0.316
CTCGGCGA	0.383
AGTTGATG	-0.292
ACCGAGCA	0.359
CATCGGTC	0.278
GGATCGAA	0.168
CGTACGAC	-0.0847
CATTTAGG	-0.112
GAGGAACC	-0.0105
ATCTCTAC	-0.223

Sequence	PBM E-score
AACGTCCC	-0.179
CGGCGCCA	0.246
CGGACGGA	0.397
CGAGCGGA	0.37
GACCGGAA	0.361
ATCTCCAG	0.0473
GGGCCGAC	0.312
TCCGCCGA	0.425
AAGACCGA	0.413
ACCGAACA	0.265
GTCCGACA	0.38
CAAAGCAC	-0.138
ACCGGAGC	0.409
CACCCCGA	0.229
ACCCGGGA	0.328
GGGGACCC	-0.043
GGCCGTAA	0.377
ACGCACCT	-0.185
AAGTCCTG	-0.0784
TGACAGAA	-0.247
CGGAAGTA	0.38
AGGCGCCG	0.0638
AACCGGTG	0.329
CCCGGCTA	0.344
AGGAGGCC	-0.254

Sequence	PBM E-score
CCGGACGC	0.366
ATCGGGTG	0.37
GCGATAGC	0.00865
ACTAGTAC	-0.173
AAAAACTC	0.0741
CTATCTCC	0.358
CGGGCGTA	0.395
ATCATCGC	0.0926
ACAGTACA	-0.00621
CTACGGAG	0.32
CAAACGGA	0.324
CTAGCAGA	-0.242
AAGTGTGC	-0.132
AATCGGCT	0.314
CTATCGGA	0.452
ATCCGCTA	0.306
ACGGGGAC	0.159
GGAATTAA	0.419
AAACCCGA	0.439
CTAGAGGA	-0.241
GCGCCGGA	0.368
AGGATTTC	0.0343
CCGTCCTA	-0.104
GAATCGAA	-0.142
ACGCCGGG	0.306

Sequence	PBM E-score
CAACTGTA	-0.234
AGCTCCGG	0.43
CGGGACGA	0.0655
CTGACCGA	0.258
ACCCCGAC	0.308
ACCTCCGG	0.454
ATGTGCCA	-0.302
AATTCCTG	-0.0671
GAAAAGTA	-0.0758
GGGTTTTA	0.288
GAGGCCAA	-0.0324
GGTGTGGA	-0.00568
CAAGATAA	-0.0149
TGCAGACA	-0.233
AATCCGGA	0.433
TACCGGCA	0.353
AGATTTAC	-0.103
ATGACCGG	0.276
CTACATGA	-0.187
AGTCCACG	0.0474
GAGAGATC	-0.0834
CCAATGCA	-0.186
CACCAAGC	-0.174
AGACCGGA	0.334
ACGGATGA	0.228

Sequence	PBM E-score
CGCGAGCG	0.104
CAACGCCG	0.264
GGCCGATA	0.457
CGACCGGA	0.412
ATGGGTGA	-0.0877
ACTTCCGC	0.249
CTAAGAGC	-0.0334
GAACCGTA	0.0759
TAGACCCA	-0.194
GCAAGGAC	-0.115
CTACCAGC	-0.319
AGTCCTAA	-0.207
ATCGCCGC	0.286
AGCCGGTA	0.414
AGCGGCGG	0.291
CGCACACA	-0.0394
CGCCGGGC	0.332
AGACTGAG	-0.208
CCAAGGAA	-0.0481
TCGGACGA	0.414
GGCACGCC	-0.0738
AGATCGGG	0.153
GCCGGTAA	0.422
ATCTCGGC	0.379
GCTTGGGA	-0.149

Sequence	PBM E-score
GTGTGTGA	-0.201
CTAAATCA	-0.138
CGCGTGGA	-0.079
ACCATAGT	-0.0861
ACCCCGGA	0.37
ACCCGCCA	-0.0193
ACGGAACA	0.241
AAATGAAT	-0.213
CTCGGAGC	0.322
AAGTCTGA	-0.412
AAAACCCG	0.4
ATTTACCG	0.376
CGTCCAAA	0.0813
CGCCGGCC	0.396
GCACTGGA	-0.275
AGCGCGGA	0.223
CAGCTTCC	0.00993
AACAAAGC	-0.0164
CAGATCCC	0.0493
TCTCCCAA	-0.0542
GCCGGCCC	0.372
CCGGAATA	0.357
TAGTTTCA	-0.024
GTTCGATA	0.0968
ATCGGACG	0.422

Sequence	PBM E-score
ACACCGGA	0.395
ATCTCGGA	0.385
GCCTGCTA	-0.152
CAGCCGGC	0.331
GACATCCA	-0.175
GGATAAAA	0.261
CTGCGAGA	-0.215
AGGCAATA	-0.181
TAAGGTCA	-0.193
ACCCGATC	0.244
CACCGAAG	0.245
CAGACCGA	0.278
AAACCCTA	-0.136
AGTTCCGG	0.394
CCTTATCG	0.241
CGCGGGCA	0.256
CGTTTTAG	-0.114
CCCTCGGC	0.268
CGGAGCAA	0.394
GAAGCCGA	0.308
ACGATAGC	0.0603
AACTCCAA	-0.0924
GGGTGATA	0.167
CCGGGTTA	0.37
ATCGGCGA	0.357

Sequence	PBM E-score
GTCAGTCA	-0.172
ATTCGCCG	0.295
TCACGGAA	0.329
CCGATATA	0.44
CCCCGGGC	0.36
ACCGTCCC	0.141
GGGACGAC	-0.117
AACCGAGT	0.157
GCGAAAAC	-0.0632
AGGACGAA	0.128
AAGGATGG	-0.188
CTTTCGGA	0.399
CGGGAATA	0.458
CGGGCATA	0.386
ATATCGGG	0.436
GCGGACGA	0.366
CTAACCCC	0.235
AGTTCCGA	0.395
GGTCCGAC	0.392
AGAGATAA	0.00783
AGCTACTG	-0.00261
CGCCGGCG	0.422
AATTCCAT	0.0073
CCGGCAAA	0.387
CGCAGGAG	-0.0823

Sequence	PBM E-score
GTACCGCA	0.236
AAGGACAG	-0.182
CTCAGCTA	-0.214
CACCGGCC	0.313
CGACCACG	0.0929
CATCACAG	-0.258
GACCGGAC	0.41
CGGAGATA	0.495
CCGGAGAC	0.373
CCGGAAGA	0.365
TGCCGAAA	0.303
AAGCTAGC	-0.0783
ATCACCGG	0.382
ACCCGATA	0.439
ATAGCCCG	0.173
GGAAATAA	0.413
GTGGATCA	-0.21
GGACCGGA	0.406
ATTGTCCA	-0.128
ATTCTCCC	0.0268
ATGTACGA	0.105
GCTTCATA	-0.0731
AGGGTCAC	-0.193
AGCGCATG	-0.2
AATCCCGC	0.257

Sequence	PBM E-score
ATCTAAGC	-0.0574
CGGAGGAA	0.375
CTAACTGC	-0.0433
AATTACCC	0.0864
AGGCTATA	-0.157
ATCCGAAA	0.389
AGCCCGAA	0.3
AGCGGAGG	0.158
ACCACAGC	-0.127
GGGGGGTA	0.047
CCGGGACG	0.199
AGTTAGGC	-0.113
GGGGCTCA	-0.167
AATCCGAC	0.363
CATGGTGG	-0.137
CCCCGACC	0.238
CCGCTGCA	-0.0239
ATTGGTTA	-0.094
TAGCATAA	-0.0142
CCCGGAGG	0.285
CCCGGCAA	0.401
ACGATCCG	0.302
AATCCGTA	0.219
AATTCGAG	-0.267
CGTTTTAA	-0.0609

Sequence	PBM E-score
GAAGACTA	-0.0051
ATATATCC	0.399
TCGGAACA	0.349
CCGAAGTA	0.365
AGTTACCG	0.266
ATGTCCCG	0.234
AACGGAGC	0.241
AACTCCGC	0.389
CGTCCGAC	0.302
CTCCTCCA	-0.216
GCAAGCCA	-0.171
AGGCGGCC	0.0302
CCGGACCG	0.431
AGGCCGGA	0.336
GCACGGAA	0.215
GCGATATA	0.24
CAGGACAG	-0.195
AGCCGGAA	0.371
GGCCGAAA	0.405
